Results published in PubChem BioAssay (NCATS).
Where “and” joins values, the source holds several entries; their conditions need not be identical. Equal entries are not always repeated. Results filed as inconclusive are left out. Calls of active or inactive are those of the source. The call rests on the fitted dose curve. Bridge positions count the residues as written; N and C are the ends. Square brackets hold non-standard residues; d marks the D form. Peptide text beside a SMILES is read from it. * marks the point of attachment. X1 = CCC(C)C(N)C1=NC(C(=O)*)CS1; dOrn = NCCC[C@@H](N)C(=O)O

How the values were obtained:
[1] = Primary qHTS for inhibitors of SARS-S pseudo-typed particle cell entry (AID 1479145); settings: outcome: dose series up to 57.1 µM unless noted; further: nearly all actives have a fitted effect of over 45% in size
[2] = Primary qHTS for Huh7 cytotoxicity: counterscreen for inhibitors of MERS-S pseudotyped particle cell entry (AID 1479147); settings: outcome: dose series up to 57.1 µM unless noted
[3] = Primary qHTS for inhibitors of MERS-S pseudo-typed particle cell entry (AID 1479149); settings: outcome: dose series up to 57.1 µM unless noted; further: nearly all actives have a fitted effect of over 60% in size
[4] = Primary qHTS for Vero E6 cytotoxicity: counterscreen for inhibitors of SARS-S pseudo-typed particle cell entry (AID 1479150); settings: outcome: dose series up to 57.1 µM unless noted
[5] = Cytotoxicity counterscreen for inhibitors of SARS-CoV-2 cell entry (AID 1645845); settings: outcome: dose series up to 57.1 µM unless noted; further: nearly all actives have a fitted effect of over 50% in size
Summary of the method: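 ATP-content luminescence (ATPLite 1step, 15 min RT) read after 48 h compound exposure of Expi293F cells stably expressing human ACE2; normalized to cells-only wells and media-only wells.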

[6] = Primary qHTS to identify inhibitors of SARS-CoV-2 cell entry (AID 1645846); settings: SARS-CoV-2 pseudovirus cell entry assay, luminescence; activity change, negative = inhibition: at 57.1 µM (top of the series) unless noted; further: nearly all actives have a fitted effect of over 45% in size
Summary of the method: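 Inhibition of spike-mediated entry was scored in human ACE2-transfected Expi293F cells. Particles were MLV-pseudotyped with Wuhan-Hu-1 S carrying a 19-aa C-terminal deletion; signal was luciferase after two days, scaled between spike PP and fusion-protein-free PP.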

Cc1cccc(C)c1NC(=O)C1CCCCN1C (configuration not stated)
inactive: Potency [1] | Potency [2] | Potency [3] | Potency [4] | Potency [5]
-22.7%: activity change, negative = inhibition [6]

O=[N+]([O-])O[C@@H]1CO[C@H]2[C@@H]1OC[C@@H]2O
inactive: Potency [1] | Potency [2] | Potency [3] | Potency [4] | Potency [5]
-29.2% [at 114 µM]: activity change, negative = inhibition [6]

CC(=O)OCC(=O)[C@@]1(O)[C@H](C)C[C@H]2[C@@H]3C[C@H](F)C4=CC(=O)C=C[C@]4(C)[C@H]3[C@@H](O)C[C@@]21C
-11.4%: activity change, negative = inhibition [6]
inactive: Potency [1] | Potency [2] | Potency [3] | Potency [4] | Potency [5]

O=c1c2c(c1=O)N(CCP(=O)(O)O)CCCN2
3.47% [at 114 µM]: activity change, negative = inhibition [6]
inactive: Potency [1] | Potency [2] | Potency [3] | Potency [4] | Potency [5]

O[C@@H]1[C@@H](O)[C@@H](O)OC[C@@H]1O
inactive: Potency [1] | Potency [2] | Potency [3] | Potency [4] | Potency [5]
-10.9% [at 171 µM]: activity change, negative = inhibition [6]

CC1(C)S[C@H]2[C@H](NC(=O)[C@@H](N)c3ccc(O)cc3)C(=O)N2[C@H]1C(=O)O
-1.08% and -18.3%: activity change, negative = inhibition [6]
inactive: Potency [1] | Potency [2] | Potency [3] | Potency [4] | Potency [5]

CCC(C)C(N)C1=NC(C(=O)N[C@@H](CC(C)C)C(=O)N[C@H](CCC(=O)O)C(=O)N[C@H](C(=O)N[C@H]2CCCCNC(=O)[C@H](CC(N)=O)NC(=O)[C@@H](CC(=O)O)NC(=O)[C@H](Cc3cnc[nH]3)NC(=O)[C@@H](Cc3ccccc3)NC(=O)[C@H]([C@@H](C)CC)NC(=O)[C@@H](CCCN)NC2=O)[C@@H](C)CC)CS1 (some centres not stated) (X1-L[dE]IK[dOrn]I[dF]H[dD]N; lactam 4-C)
-8.8% [at 27.1 µM]: activity change, negative = inhibition [6]
inactive: Potency [1] | Potency [2] | Potency [3] | Potency [4] | Potency [5]

CC[C@H]1OC(=O)[C@H](C)[C@@H](O[C@H]2C[C@@](C)(OC)[C@@H](O)[C@H](C)O2)[C@H](C)[C@@H](O[C@@H]2O[C@H](C)C[C@H](N(C)C)[C@H]2O)C(C)(O)C[C@@H](C)/C(=N\OCOCCOC)[C@H](C)[C@@H](O)[C@]1(C)O (some centres not stated)
inactive: Potency [1] | Potency [2] | Potency [3] | Potency [4] | Potency [5] | Potency [6]

CN=C(NC)NCc1ccccc1
inactive: Potency [1] | Potency [2] | Potency [3] | Potency [4] | Potency [5]
-12.2%: activity change, negative = inhibition [6]

CCCCCCCCCC(=O)OCCN1CCN(CC/C=C2/c3ccccc3Sc3ccc(Cl)cc32)CC1
inactive: Potency [1] | Potency [2] | Potency [3] | Potency [4] | Potency [5]
-15%: activity change, negative = inhibition [6]

CO[C@H]1C[C@@H]2CC[C@@H](C)[C@@](O)(O2)C(=O)C(=O)N2CCCC[C@H]2C(=O)O[C@H]([C@H](C)C[C@@H]2CC[C@@H](OC(=O)C(C)(CO)CO)[C@H](OC)C2)CC(=O)[C@H](C)/C=C(\C)[C@@H](O)[C@@H](OC)C(=O)[C@H](C)C[C@H](C)/C=C/C=C/C=C/1C
-29.8% [at 27.1 µM]: activity change, negative = inhibition [6]
inactive: Potency [1] | Potency [2] | Potency [3] | Potency [4] | Potency [5]

C[C@@H]1CC2C3C[C@H](F)C4=CC(=O)C=C[C@]4(C)[C@@]3(F)[C@@H](O)C[C@]2(C)[C@@]1(OC(=O)c1ccco1)C(=O)SCF (some centres not stated)
inactive: Potency [1] | Potency [2] | Potency [3] | Potency [4] | Potency [5]
3.79%: activity change, negative = inhibition [6]

CN1CC(O)c2cc(N=NC(N)=O)c(O)cc21 (configuration not stated)
-20%: activity change, negative = inhibition [6]
inactive: Potency [1] | Potency [2] | Potency [3] | Potency [4] | Potency [5]

CN(C)/C(N)=N/C(=N)N
inactive: outcome [1] inactive [setting not given] | outcome [2] inactive [setting not given] | outcome [3] inactive [setting not given] | outcome [4] inactive [setting not given] | outcome [5] inactive [setting not given] | outcome [6] inactive [setting not given]

CC(C)(C)CC(=O)OCC(=O)[C@@]12OC(C)(C)O[C@@H]1C[C@H]1[C@@H]3CCC4=CC(=O)C=C[C@]4(C)[C@@]3(F)[C@@H](O)C[C@@]12C
inactive: Potency [1] | Potency [2] | Potency [3] | Potency [4] | Potency [5]
-18.4%: activity change, negative = inhibition [6]

CCOC(=O)O[C@]1(C(=O)COC(=O)CC)CC[C@H]2[C@@H]3CCC4=CC(=O)C=C[C@]4(C)[C@H]3[C@@H](O)C[C@@]21C
inactive: Potency [1] | Potency [2] | Potency [3] | Potency [4] | Potency [5] | Potency [6]

C=C1/C(=C/C=C2\CCC[C@]3(C)[C@@H]([C@H](C)/C=C/C=C/C(O)(CC)CC)CC[C@@H]23)C[C@@H](O)C[C@@H]1O
-5.54%: activity change, negative = inhibition [6]
inactive: Potency [1] | Potency [2] | Potency [3] | Potency [4] | Potency [5]

CC1(C)S[C@@H]2[C@H](NC(=O)C(C(=O)Oc3ccc4c(c3)CCC4)c3ccccc3)C(=O)N2[C@H]1C(=O)O (some centres not stated)
inactive: Potency [1] | Potency [2] | Potency [3] | Potency [4] | Potency [5] | Potency [6]

C#C[C@]1(O)CC[C@H]2[C@@H]3CCC4=CC(=O)CCC4[C@H]3CC[C@@]21CC (some centres not stated)
inactive: Potency [1] | Potency [2] | Potency [3] | Potency [4] | Potency [5]
-19.1%: activity change, negative = inhibition [6]

CC1(C)S[C@@H]2[C@@H](N3C(=O)[C@@H](c4ccccc4)NC3(C)C)C(=O)N2[C@H]1C(=O)O
inactive: Potency [1] | Potency [2] | Potency [3] | Potency [4] | Potency [5]
-21.4%: activity change, negative = inhibition [6]

CCCCCCCCN=C(N)NC(N)=NCc1ccc(Cl)c(Cl)c1
inactive: Potency [1] | Potency [2] | Potency [3] | Potency [4] | Potency [5]
-3.64%: activity change, negative = inhibition [6]

C[C@]12CCC3c4ccc(OS(=O)(=O)O)cc4CCC3C1CCC2=O (some centres not stated)
-13.1%: activity change, negative = inhibition [6]
inactive: Potency [1] | Potency [2] | Potency [3] | Potency [4] | Potency [5]
